From PubChem BioAssay (Tox21)
Calls of active or inactive are those of the source. Entries that show only a call come without a potency. The call rests on the fitted dose curve; in most records, active means well fitted activation curve with a large enough effect in the repeat runs; inconclusive means weak or mixed curves; inactive means flat fitted curve, though single readings scatter.

Target: KiSS-1 receptor (Homo sapiens) (UniProt Q969F8)
Assay: Human kisspeptin (KISS1R) small molecule agonists, calcium flux assay in KISS1R-HEK293 cells (AID 1920064)
Conditions: KISS1R-HEK293, calcium flux fluorescence, agonist; series mostly up to 76.8 µM
Description: National Center for Advancing Translational Sciences [NCATS]
Division of Preclinical Innovation [DPI]
U.S. Environmental Protection Agency [EPA]
National Institutes of Environmental Health Sciences [NIEHS]
National Toxicology Program [NTP]
U.S. Food and Drug Administration [FDA]
Kisspeptin and its receptor KISS1R play key roles in mammalian reproduction due to their involvement in the onset of puberty and control of the hypothalamic-pituitary-gonadal axis such as regulates GnRH release from the hypothalamus. The kisspeptin/KISS1R system also plays a direct role in peripheral organs (including the ovary, testis, uterus, and placenta) and is implicated in reproductive diseases such as miscarriage and polycystic ovary syndrome (PCOS). Abnormal KISS1R activity is associated with abnormal puberty, infertility, endometriosis, and hormone-dependent tumors. The KISS1 receptor (KISS1R, also called GPR54), a G-protein-coupled receptor (GPCR), acts (through phospholipase C) to increase intracellular inositol trisphosphate and then release intracellular calcium stores. Cell-based KISS1R-HEK293 assay is using HEK293 cells that have been genetically engineered to express the human KISS1R, which activity can be measured by calcium signaling. A compound/drug can activate (agonist) KISS1R that can be monitored by levels of intracellular calcium.
KISS1R-HEK293 cells developed by Codex Corp contain human KISS1R gene, which was stably integrated into HEK 293 cells. The compound activation can be detected by fluorescence intensity via calcium flux assay. This cell line has been used to screen the Tox21 10K compound library to identify agonists of KISS1R.
KISS1R-Hek293 cells were dispensed at 1500 cells/4uL/well in 1536-well black wall/clear bottom plates using a multidrop dispenser. After the assay plates were incubated at a 37 C/5% CO2 incubator for 18 hours, 4 microL of Calcium Dye Solution was added to each well. The plates were incubated at 37 C for 1 hour. And then 23 nL of compounds dissolved in DMSO, positive controls, or DMSO only was transferred to the assay plate by a pin tool station. The fluorescence intensity in the plates was measured using FDSS 7000EX kinetic plate reader with a filter set of Ex/Em=480/540 for 3 min at 1 sec intervals. Each test compound was measured at 15 concentrations and in triplicates.
Potency means the concentration at half of the fitted maximal effect.

Chain of KiSS-1 receptor (Homo sapiens) (Q969F8 whole entry, looked up): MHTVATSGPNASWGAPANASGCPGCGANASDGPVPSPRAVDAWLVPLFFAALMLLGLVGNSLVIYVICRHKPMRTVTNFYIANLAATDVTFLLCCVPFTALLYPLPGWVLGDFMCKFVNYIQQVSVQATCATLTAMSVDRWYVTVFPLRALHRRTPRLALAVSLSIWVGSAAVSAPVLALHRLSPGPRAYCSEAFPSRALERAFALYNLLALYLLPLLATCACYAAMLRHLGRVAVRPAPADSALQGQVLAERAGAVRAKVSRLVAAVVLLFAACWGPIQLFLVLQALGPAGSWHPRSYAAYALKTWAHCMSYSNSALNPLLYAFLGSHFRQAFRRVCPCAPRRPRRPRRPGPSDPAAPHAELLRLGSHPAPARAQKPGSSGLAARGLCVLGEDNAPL

| SMILES | Potency | activation |
| --- | --- | --- |
| Clc1ccccc1-c1ccccc1Cl | inactive | – |
| CCC(COC(=O)c1cc(OC)c(OC)c(OC)c1)(c1ccccc1)N(C)C (stereo not given) | inactive | – |
| COc1ccc2c(C(=O)c3ccc(Cl)cc3)c(C)n(CC(=O)O)c2c1 | inactive | – |
| Cc1cc(C)nc(Nc2ccccc2)n1 | inactive | – |
| O=C(NC(=O)c1c(F)cccc1F)Nc1cc(Cl)c(OC(F)(F)C(F)F)c(Cl)c1 | inactive | – |
| c1ccc2c(c1)[nH]c1cnccc12 | inactive | – |
| NC(=O)C(Cl)(Cl)Cl | inactive | – |
| CCOC(=O)NC(O)C(Cl)(Cl)Cl (stereo not given) | inactive | – |
| CN1C(=O)[C@@H](NC(=O)c2cc3ccccc3[nH]2)N=C(c2ccccc2)c2ccccc21 | inactive | – |
| CCCCOC(C)=O | inactive | – |
| c1cc[c]([Hg][c]2ccccc2)cc1 | inactive | – |
| CC(C(O)c1ccccc1)N(C)C/C=C/c1ccccc1 (stereo not given) | inactive | – |
| O=C(O)C(Br)CBr (stereo not given) | inactive | – |
| C=CC(=O)N(C)C | inactive | – |
| COC(=O)C1(O)c2ccccc2-c2ccccc21 | inactive | – |
| COP(N)(=S)Oc1ccccc1C(=O)OC(C)C (stereo not given) | inactive | – |
| CCc1ccc(C(=O)NN(C(=O)c2cc(C)cc(C)c2)C(C)(C)C)cc1 | inactive | – |
| NCCc1cc(O)c(O)cc1O | inactive | – |
| O=C(CCCCl)c1ccc(F)cc1 | inactive | – |
| CC(=O)OC(c1ccccc1)C(Cl)(Cl)Cl (stereo not given) | inactive | – |

| SMILES | Potency | activation |
| --- | --- | --- |
| CCN(C(C)=O)c1cccc(-c2ccnc3c(C#N)cnn23)c1 | inactive | – |
| O=[N+]([O-])c1cccc(CCl)c1 | inactive | – |
| COP(=O)(OC)OC(Br)C(Cl)(Cl)Br (stereo not given) | inactive | – |
| CC(C)(Cl)[N+](=O)[O-] | inactive | – |
| CC(Cl)C(C)Cl (stereo not given) | inactive | – |
| CC(C)(c1ccccc1)c1ccc(O)cc1 | inactive | – |
| C[C@@H]1CC[C@@]2(OC1)O[C@H]1[C@@H](O)[C@H]3[C@@H]4CC[C@H]5C[C@@H](O[C@@H]6O[C@H](CO)[C@H](O[C@@H]7O[C@H](CO)[C@@H](O)[C@H](O[C@@H]8OC[C@@H](O)[C@H](O)[C@H]8O)[C@H]7O[C@@H]7O[C@H](CO)[C@@H](O)[C@H](O[C@@H]8O[C@H](CO)[C@@H](O)[C@H](O)[C@H]8O)[C@H]7O)[C@H](O)[C@H]6O)[C@H](O)C[C@]5(C)[C@H]4CC[C@]3(C)[C@H]1[C@@H]2C | 23.2 µM (active) | – |
| CC(=O)O.CC(=O)O.CC(=O)O.CC(=O)O.CC(=O)O.CC(=O)O.CC(=O)O.O.O.[Cr].[Cr].[Cr] | inactive | – |
| N#CN | inactive | – |
| CC(C)[C@H](C(=O)OC(C#N)c1cccc(Oc2ccccc2)c1)c1ccc(OC(F)F)cc1 (stereo not given in full) | inactive | – |
| CC(Cl)(Cl)Cl | inactive | – |
| O=C(NC(=O)c1c(F)cccc1F)Nc1cc(Cl)c(Oc2ncc(C(F)(F)F)cc2Cl)c(Cl)c1 | inactive | – |
| C=CCOC(=O)c1ccccc1N | inactive | – |
| O=C(O)CC(Cl)C(=O)O (stereo not given) | inactive | – |
| CCc1cc(OC)c(C[C@H](C)N)cc1OC | inactive | – |
| CCOc1ccc(C(C)(C)COCc2cccc(Oc3ccccc3)c2)cc1 | inactive | – |
| CC[C@H](C)[C@H]1O[C@]2(C=C[C@@H]1C)C[C@@H]1C[C@@H](C/C=C(\C)[C@@H](O[C@H]3C[C@H](OC)[C@@H](O[C@H]4C[C@H](OC)[C@@H](O)[C@H](C)O4)[C@H](C)O3)[C@@H](C)/C=C/C=C3\CO[C@@H]4[C@H](O)C(C)=C[C@@H](C(=O)O1)[C@]34O)O2 | inactive | – |
| CC(=O)OCC1=C(C(=O)O)N2C(=O)[C@@H](N)[C@H]2SC1 | – | -0.221% [at 15.8 µM] (inactive) |
| NP(N)(=O)NC(=O)c1ccc(F)cc1 | inactive | – |
| O=C(CCl)C(Cl)Cl | inactive | – |
